For assay [1], the target named is Estrogen-related receptor gamma (Homo sapiens) (UniProt P62508). Put plainly: ATG_ERRg_TRANS: Attagene TRANS-FACTORIAL HepG2 Assay for human Estrogen-Related Receptor gamma (ERRg) (AID 2282977; active means hit-call score of the fitted dose curve at least 0.9, where 1 is the maximum;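 further: hits increase reporter signal over DMSO so potencies reflect activators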). As to conditions: HepG2 Attagene TRANS reporter, ERRg transactivation. In a few lines: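 Readout: fluorescent reporter-mRNA fragments resolved by capillary electrophoresis after RT-PCR and HpaI cut. Cells: transiently transfected HepG2 carrying GAL4-UAS reporters driven by exogenous NR-Gal4 chimeras, dosed 24 h. Activity fitted upward relative to DMSO baseline.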

The target in assay [2] is Bile acid receptor (Homo sapiens) (UniProt Q96RI1). Put plainly: ATG_FXR_TRANS: Attagene TRANS-FACTORIAL HepG2 Assay for Farnesoid X Receptor (FXR) (AID 2282979; active means hit-call score of the fitted dose curve at least 0.9, where 1 is the maximum;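 further: hits raise reporter mRNA above DMSO so AC50 marks FXR activation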). As to conditions: HepG2 Attagene TRANS FXR-GAL4 reporter transcription. In a few lines:
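Reporter transcripts from transfected HepG2 cells were measured 24 h after dosing, using RT-PCR with capillary electrophoresis of 6-FAM-labelled fragments. The read-out reflects activity of exogenous FXR-Gal4 chimera on GAL4-UAS units, with induction relative to DMSO.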

In assay [3] the target is Oxysterols receptor LXR-alpha (Homo sapiens) (UniProt Q13133). The assay can be described thus: ATG_LXRa_TRANS: Attagene TRANS-FACTORIAL HepG2 Assay for human Liver X Receptor alpha (LXRa) (AID 2282980; active means hit-call score of the fitted dose curve at least 0.9, where 1 is the maximum). As to conditions: HepG2 Attagene TRANS reporter, LXRa transactivation. In a few lines: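 Chemical-induced reporter mRNA measured by RT-PCR with fluorescent labelling and capillary electrophoresis after 24 h dosing of transiently transfected HepG2 cells expressing exogenous NR-Gal4 chimeras; increases scored against DMSO baseline.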

The target in assay [4] is Oxysterols receptor LXR-beta (Homo sapiens) (UniProt P55055). The assay can be described thus: ATG_LXRb_TRANS: Attagene TRANS-FACTORIAL HepG2 Assay for human Liver X Receptor beta (LXRb) (AID 2282981; active means hit-call score of the fitted dose curve at least 0.9, where 1 is the maximum). As to conditions: HepG2 Attagene TRANS GAL4-LXRb reporter, mRNA. In a few lines: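 Readout: fluorescent reporter mRNA fragments resolved by capillary electrophoresis after RT-PCR. System: transiently transfected human HepG2, exogenous LXRb-Gal4 chimera driving GAL4-UAS reporter, 24 h dosing. Activity fitted upward against DMSO baseline.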

For assay [5], the target named is Hepatocyte nuclear factor 4-alpha (Homo sapiens) (UniProt P41235). Put plainly: ATG_HNF4a_TRANS: Attagene TRANS-FACTORIAL HepG2 Assay for human Hepatocyte Nuclear Factor 4 alpha (HNF4a) (AID 2282982; active means hit-call score of the fitted dose curve at least 0.9, where 1 is the maximum). As to conditions: HepG2 HNF4a transactivation reporter, mRNA readout. In a few lines:
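Transient MRTU transfection of HepG2, 24 h dosing. Readout: reporter mRNA via RT-PCR + capillary electrophoresis, fluorescence; activity fit upward relative to DMSO control.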

Assay [6] is described as follows: ATG_M_06_TRANS: Attagene TRANS-FACTORIAL HepG2 Assay for M06 Transcription Factor (Internal Marker) (AID 2282983; active means hit-call score of the fitted dose curve at least 0.9, where 1 is the maximum). The conditions noted are these: HepG2 Attagene TRANS M06 internal marker reporter. In outline: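 Background-control reporter readout: after 24 h chemical exposure of transiently transfected HepG2 (GAL4-UAS reporter units), mRNA quantified by RT-PCR with fluorescent labeling and capillary electrophoresis. Gain-of-signal fitting against DMSO baseline.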

In assay [7] the target is Transcriptional activator Myb (Homo sapiens) (UniProt P10242). Put plainly: ATG_Myb_CIS: Attagene CIS-FACTORIAL HepG2 Assay for human Myeloblastosis (Myb) Proto-Oncogene Transcription Factor (AID 2282986). As to conditions: HepG2 Attagene CIS-FACTORIAL Myb reporter transcription; actives raise or lower the signal. In a few lines:
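After 24 h of compound dosing, total RNA from transfected HepG2 cells is reverse-transcribed and the reporter sequences amplified, labeled and separated by capillary electrophoresis. Values come from bidirectional fitting against DMSO.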

Assay [8] concerns the target Nuclear respiratory factor 1 (Homo sapiens) (UniProt Q16656). The assay can be described thus: ATG_NRF1_CIS: Attagene CIS-FACTORIAL HepG2 Assay for human Nuclear Respiratory Factor 1 (NRF1) Orphan Gene (AID 2282987). The conditions noted are these: HepG2 NRF1 cis-element reporter, Attagene multiplex; actives raise or lower the signal. In outline: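 Measured: fluorescent reporter-specific RT-PCR products from transfected HepG2 cells, separated by capillary electrophoresis. Exposure lasted 24 h. Analysis used bidirectional curve fitting with DMSO as negative control.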

Assay [9] can be described thus: ATG_NFI_CIS: Attagene CIS-FACTORIAL HepG2 Assay for human Nuclear Factor I (NFI) (AID 2282989). The conditions noted are these: HepG2 cis-regulatory reporter, NFI response element transcription; actives raise or lower the signal. In outline:
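Reporter transcription driven by endogenous transcription factors in HepG2 cells; 24 h treatment. Quantitation by labelled RT-PCR fragments on capillary electrophoresis, gain- or loss-of-signal relative to DMSO.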

The target of assay [10] is Myc proto-oncogene protein (Homo sapiens) (UniProt P01106). Put plainly: ATG_Myc_CIS: Attagene CIS-FACTORIAL HepG2 Assay for human Myelocytomatosis (Myc) Proto-Oncogene Transcription Factor (AID 2282990). As to conditions: HepG2, Attagene cis-reporter transcription factor activity; actives raise or lower the signal. In a few lines: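 Read-out: fluorescent reporter mRNA fragments resolved by capillary electrophoresis after RT-PCR. Human HepG2 liver cells carried transfected cis-element reporter units and were dosed for 24 h. Gain or loss of signal fitted relative to DMSO baseline.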

Assay [11] in a line: ATG_NF_kB_CIS: Attagene CIS-FACTORIAL HepG2 Assay for human Nuclear Factor Kappa B (NF-kB) (AID 2282991). As to conditions: HepG2 Attagene cis-factorial NF-kB reporter mRNA; actives raise or lower the signal. In a few lines: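 Fluorescence of labelled RT-PCR products separated by capillary electrophoresis gives reporter mRNA levels from transfected HepG2 cells exposed 24 h; values are fitted in both directions relative to DMSO.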

Assay [12] is described as follows: ATG_NRF2_ARE_CIS: Attagene CIS-FACTORIAL HepG2 Assay for human Nuclear Factor Erythroid 2 Related Factor 2 (NFR2) response to Antioxidant Response Elements (ARE) (AID 2282992). As to conditions: HepG2 Attagene ARE/NRF2 reporter, transcription factor activity; actives raise or lower the signal. In a few lines: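 Endogenous transcription factor activity in human liver HepG2 cells is tracked via a cis-element-driven reporter within a multiplexed set. mRNA induction is read by RT-PCR and capillary electrophoresis after 24 h, with DMSO as baseline.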

Assay [13] in a line: ATG_Oct_MLP_CIS: Attagene CIS-FACTORIAL HepG2 Assay for human Octamer-Binding Transcription Factor (Oct) (AID 2282993). As to conditions: HepG2 Attagene cis-factorial Oct reporter, mRNA; actives raise or lower the signal. In outline:
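Transfected HepG2 cells, 24 h treatment. Reporter mRNA quantified by RT-PCR–capillary electrophoresis; bidirectional fitting against DMSO.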

Assay [14] deals with Cellular tumor antigen p53 (Homo sapiens) (UniProt P04637). The assay can be described thus: ATG_p53_CIS: Attagene CIS-FACTORIAL HepG2 Assay for human p53 Transcription Factor (AID 2282994). As to conditions: HepG2 p53 cis-element reporter, Attagene mRNA; actives raise or lower the signal. In outline:
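Steps: transfect HepG2 with multiplexed cis reporter constructs; dose chemicals 24 h; extract RNA, reverse-transcribe, PCR-amplify reporter sequences; FAM-label, HpaI-digest, resolve fragments by CE. Activity fitted both directions relative to DMSO.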

Assay [15] is described as follows: BSK_3C_TissueFactor: BioMAP Diversity Plus: 3C Assay for Tissue Factor Biomarker Activity (AID 2282997). The conditions noted are these: BioMAP 3C HUVEC, tissue factor biomarker readout; actives raise or lower the signal. In a few lines:
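Tissue factor on primary human umbilical vein endothelium was read by ELISA 24 h after dosing, gain or loss relative to DMSO. Cytotoxicity ran alongside via SRB (0.1%, TCA-fixed, 560 nm).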

A short description of assay [16]: BSK_3C_uPAR: BioMAP Diversity Plus: 3C Assay for Urokinase-type plasminogen activator receptor (uPAR) Biomarker Activity (AID 2282998). The conditions noted are these: BioMAP 3C HUVEC, uPAR biomarker ELISA; actives raise or lower the signal. In outline: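 Readout: ELISA for surface uPAR. System: human umbilical vein endothelial primary cells, 24 h after chemical exposure. Analysis: bidirectional fit, DMSO baseline.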

The target of assay [17] is Glucocorticoid receptor (Homo sapiens) (UniProt P04150). The assay can be described thus: ATG_GR_TRANS: Attagene TRANS-FACTORIAL HepG2 Assay for human Glucocorticoid Receptor (GR) (AID 2282978; active means hit-call score of the fitted dose curve at least 0.9, where 1 is the maximum;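 further: activators score as hits since higher reporter transcript over DMSO is fitted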). The conditions noted are these: HepG2 Attagene TRANS GR reporter, mRNA transcription. In a few lines:
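After 24 h incubation with test chemical, transfected HepG2 cells were lysed for RNA; reporter cDNA was amplified, FAM-labelled, HpaI-digested and sized on a capillary analyser. Signal gain relative to DMSO was scored.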

Assay [18] in a line: ATG_M_32_TRANS: Attagene TRANS-FACTORIAL HepG2 Assay for M32 Transcription Factor (Internal Marker) (AID 2282984; active means hit-call score of the fitted dose curve at least 0.9, where 1 is the maximum;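 further: transcript level of a background control reporter unit measured by RT-PCR and capillary electrophoresis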). The conditions noted are these: HepG2 Attagene TRANS M32 internal marker reporter. In outline:
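Read-out: fluorescent reporter cDNA fragments resolved by capillary electrophoresis after RT-PCR of total RNA. Transfected HepG2 cells were exposed to chemical for 24 h. Activity scored in the positive direction relative to DMSO.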

Assay [19] deals with Nuclear receptor subfamily 4 group A member 2 (Homo sapiens) (UniProt P43354). The assay can be described thus: ATG_NURR1_TRANS: Attagene TRANS-FACTORIAL HepG2 Assay for human Nuclear Receptor Related Protein 1 (NURR1) (AID 2282985; active means hit-call score of the fitted dose curve at least 0.9, where 1 is the maximum). As to conditions: HepG2 Attagene TRANS reporter, mRNA readout. In a few lines:
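Read-out: reporter mRNA induction by RT-PCR plus capillary electrophoresis with fluorescence detection, after 24 h dosing of transfected HepG2 cells. Exogenous NR-Gal4 chimera activity drives GAL4-UAS reporter; activity fitted upward versus DMSO.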

Results filed as inconclusive are left out. Activity calls are given as the source filed them. How the source made its calls, unless noted: active means hit-call score of the fitted dose curve at least 0.9, where 1 is the maximum; inactive means score below 0.9.

Sequence of Oxysterols receptor LXR-alpha (Homo sapiens) (Q13133 whole entry, looked up, the tested form may be a part): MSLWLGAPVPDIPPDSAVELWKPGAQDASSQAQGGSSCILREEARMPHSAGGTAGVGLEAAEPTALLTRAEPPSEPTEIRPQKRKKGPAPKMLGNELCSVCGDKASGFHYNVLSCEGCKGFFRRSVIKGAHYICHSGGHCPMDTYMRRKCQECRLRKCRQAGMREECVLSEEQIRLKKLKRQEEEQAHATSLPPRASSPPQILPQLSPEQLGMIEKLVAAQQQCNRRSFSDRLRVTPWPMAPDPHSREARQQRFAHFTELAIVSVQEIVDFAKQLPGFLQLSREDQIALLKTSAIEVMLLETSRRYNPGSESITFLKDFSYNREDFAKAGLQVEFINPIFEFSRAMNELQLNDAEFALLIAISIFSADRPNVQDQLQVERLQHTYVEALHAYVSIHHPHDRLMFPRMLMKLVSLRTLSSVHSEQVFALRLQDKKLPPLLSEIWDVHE
Sequence of Oxysterols receptor LXR-beta (Homo sapiens) (P55055 whole entry, looked up, the tested form may be a part): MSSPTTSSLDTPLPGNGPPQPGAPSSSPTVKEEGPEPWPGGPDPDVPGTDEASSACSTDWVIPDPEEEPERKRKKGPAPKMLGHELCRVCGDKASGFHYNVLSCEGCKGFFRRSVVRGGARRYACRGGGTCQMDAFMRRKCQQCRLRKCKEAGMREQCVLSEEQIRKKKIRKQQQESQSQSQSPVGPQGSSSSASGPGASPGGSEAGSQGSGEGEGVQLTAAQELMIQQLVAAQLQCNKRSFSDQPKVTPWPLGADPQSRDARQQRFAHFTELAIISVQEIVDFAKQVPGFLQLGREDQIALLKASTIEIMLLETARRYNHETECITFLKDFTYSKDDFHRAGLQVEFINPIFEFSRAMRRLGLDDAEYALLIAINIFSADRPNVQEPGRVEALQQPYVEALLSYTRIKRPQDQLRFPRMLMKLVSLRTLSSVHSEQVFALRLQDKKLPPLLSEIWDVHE
Sequence of Cellular tumor antigen p53 (Homo sapiens) (P04637 whole entry, looked up, the tested form may be a part): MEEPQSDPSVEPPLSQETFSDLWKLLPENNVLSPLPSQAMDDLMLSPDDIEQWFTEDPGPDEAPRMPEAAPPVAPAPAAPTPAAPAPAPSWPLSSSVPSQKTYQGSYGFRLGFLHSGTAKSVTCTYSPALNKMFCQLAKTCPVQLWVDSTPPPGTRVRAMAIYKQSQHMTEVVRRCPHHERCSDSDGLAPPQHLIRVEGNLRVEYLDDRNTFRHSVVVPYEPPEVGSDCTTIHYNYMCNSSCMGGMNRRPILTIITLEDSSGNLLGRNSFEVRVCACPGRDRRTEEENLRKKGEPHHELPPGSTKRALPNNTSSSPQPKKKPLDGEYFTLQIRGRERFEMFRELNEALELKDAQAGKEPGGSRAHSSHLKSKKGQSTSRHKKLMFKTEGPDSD
Sequence of Estrogen-related receptor gamma (Homo sapiens) (P62508 whole entry, looked up, the tested form may be a part): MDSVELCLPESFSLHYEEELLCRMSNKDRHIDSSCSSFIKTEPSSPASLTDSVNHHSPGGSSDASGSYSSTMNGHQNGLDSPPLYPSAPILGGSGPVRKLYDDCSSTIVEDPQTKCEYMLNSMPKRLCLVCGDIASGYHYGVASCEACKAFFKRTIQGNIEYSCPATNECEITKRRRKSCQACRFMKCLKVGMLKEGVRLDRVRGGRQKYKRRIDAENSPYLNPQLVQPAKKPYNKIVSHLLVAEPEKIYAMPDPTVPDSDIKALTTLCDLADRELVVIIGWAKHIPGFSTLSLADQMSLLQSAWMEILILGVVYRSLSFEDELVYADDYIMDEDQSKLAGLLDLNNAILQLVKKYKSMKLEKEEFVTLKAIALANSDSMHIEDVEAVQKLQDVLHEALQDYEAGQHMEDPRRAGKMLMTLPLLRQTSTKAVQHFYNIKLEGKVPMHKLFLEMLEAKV
Sequence of Glucocorticoid receptor (Homo sapiens) (P04150 whole entry, looked up): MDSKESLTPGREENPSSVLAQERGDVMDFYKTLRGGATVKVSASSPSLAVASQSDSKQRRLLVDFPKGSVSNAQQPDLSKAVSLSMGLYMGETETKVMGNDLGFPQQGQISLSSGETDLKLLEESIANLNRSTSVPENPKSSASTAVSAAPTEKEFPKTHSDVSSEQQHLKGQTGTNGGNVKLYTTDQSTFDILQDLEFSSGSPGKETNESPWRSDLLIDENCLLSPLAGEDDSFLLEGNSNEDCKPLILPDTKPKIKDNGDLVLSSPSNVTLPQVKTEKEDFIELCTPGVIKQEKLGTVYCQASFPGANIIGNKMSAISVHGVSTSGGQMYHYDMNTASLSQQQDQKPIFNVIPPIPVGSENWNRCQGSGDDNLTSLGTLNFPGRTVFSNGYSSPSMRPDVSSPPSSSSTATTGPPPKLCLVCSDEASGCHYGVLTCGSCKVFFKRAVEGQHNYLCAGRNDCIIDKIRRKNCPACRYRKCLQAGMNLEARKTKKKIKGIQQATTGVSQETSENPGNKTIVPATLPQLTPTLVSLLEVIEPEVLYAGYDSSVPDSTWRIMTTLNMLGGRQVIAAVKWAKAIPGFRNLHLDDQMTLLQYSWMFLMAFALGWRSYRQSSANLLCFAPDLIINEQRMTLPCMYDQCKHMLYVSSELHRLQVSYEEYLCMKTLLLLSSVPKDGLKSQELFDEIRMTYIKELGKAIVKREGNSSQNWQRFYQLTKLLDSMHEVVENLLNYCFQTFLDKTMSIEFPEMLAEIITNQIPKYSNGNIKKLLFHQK
Sequence of Hepatocyte nuclear factor 4-alpha (Homo sapiens) (P41235 whole entry, looked up): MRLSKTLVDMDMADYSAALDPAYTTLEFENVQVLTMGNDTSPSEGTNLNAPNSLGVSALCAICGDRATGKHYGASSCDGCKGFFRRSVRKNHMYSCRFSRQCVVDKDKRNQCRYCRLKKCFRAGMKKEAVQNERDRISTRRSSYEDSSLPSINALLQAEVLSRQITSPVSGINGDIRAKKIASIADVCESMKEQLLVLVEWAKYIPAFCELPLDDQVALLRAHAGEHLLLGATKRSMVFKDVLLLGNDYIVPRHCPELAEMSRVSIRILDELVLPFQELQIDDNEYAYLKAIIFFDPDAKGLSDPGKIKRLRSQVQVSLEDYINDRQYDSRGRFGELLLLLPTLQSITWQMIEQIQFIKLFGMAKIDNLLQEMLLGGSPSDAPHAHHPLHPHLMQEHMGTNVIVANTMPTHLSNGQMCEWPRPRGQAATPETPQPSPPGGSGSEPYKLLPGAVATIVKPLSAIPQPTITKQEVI
Sequence of Nuclear respiratory factor 1 (Homo sapiens) (Q16656 whole entry, looked up): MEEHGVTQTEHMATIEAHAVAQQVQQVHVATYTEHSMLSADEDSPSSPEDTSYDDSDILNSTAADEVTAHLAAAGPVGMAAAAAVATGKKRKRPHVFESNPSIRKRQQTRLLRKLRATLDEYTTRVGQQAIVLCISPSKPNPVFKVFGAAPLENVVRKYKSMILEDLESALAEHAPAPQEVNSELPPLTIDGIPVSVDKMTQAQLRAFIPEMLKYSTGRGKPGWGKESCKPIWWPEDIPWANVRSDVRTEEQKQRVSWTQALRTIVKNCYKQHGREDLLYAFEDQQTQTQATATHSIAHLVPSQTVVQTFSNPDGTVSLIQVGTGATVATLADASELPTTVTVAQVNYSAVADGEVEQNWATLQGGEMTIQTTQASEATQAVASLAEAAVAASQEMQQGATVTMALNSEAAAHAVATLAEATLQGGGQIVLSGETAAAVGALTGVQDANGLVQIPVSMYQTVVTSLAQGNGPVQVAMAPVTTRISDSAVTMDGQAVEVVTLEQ
Sequence of Myc proto-oncogene protein (Homo sapiens) (P01106 whole entry, looked up, the tested form may be a part): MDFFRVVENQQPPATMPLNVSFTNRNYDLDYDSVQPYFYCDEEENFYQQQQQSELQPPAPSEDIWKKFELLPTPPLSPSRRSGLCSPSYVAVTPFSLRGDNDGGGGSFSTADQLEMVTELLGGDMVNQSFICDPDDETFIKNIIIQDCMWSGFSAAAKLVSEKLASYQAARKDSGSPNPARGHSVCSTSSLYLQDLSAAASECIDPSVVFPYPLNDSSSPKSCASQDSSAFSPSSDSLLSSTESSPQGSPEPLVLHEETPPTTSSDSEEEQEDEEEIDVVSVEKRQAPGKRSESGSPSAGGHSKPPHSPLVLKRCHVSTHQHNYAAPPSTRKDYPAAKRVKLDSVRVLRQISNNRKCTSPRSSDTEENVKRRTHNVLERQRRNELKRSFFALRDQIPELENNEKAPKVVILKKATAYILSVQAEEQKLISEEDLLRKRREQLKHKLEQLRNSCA
Sequence of Transcriptional activator Myb (Homo sapiens) (P10242 whole entry, looked up): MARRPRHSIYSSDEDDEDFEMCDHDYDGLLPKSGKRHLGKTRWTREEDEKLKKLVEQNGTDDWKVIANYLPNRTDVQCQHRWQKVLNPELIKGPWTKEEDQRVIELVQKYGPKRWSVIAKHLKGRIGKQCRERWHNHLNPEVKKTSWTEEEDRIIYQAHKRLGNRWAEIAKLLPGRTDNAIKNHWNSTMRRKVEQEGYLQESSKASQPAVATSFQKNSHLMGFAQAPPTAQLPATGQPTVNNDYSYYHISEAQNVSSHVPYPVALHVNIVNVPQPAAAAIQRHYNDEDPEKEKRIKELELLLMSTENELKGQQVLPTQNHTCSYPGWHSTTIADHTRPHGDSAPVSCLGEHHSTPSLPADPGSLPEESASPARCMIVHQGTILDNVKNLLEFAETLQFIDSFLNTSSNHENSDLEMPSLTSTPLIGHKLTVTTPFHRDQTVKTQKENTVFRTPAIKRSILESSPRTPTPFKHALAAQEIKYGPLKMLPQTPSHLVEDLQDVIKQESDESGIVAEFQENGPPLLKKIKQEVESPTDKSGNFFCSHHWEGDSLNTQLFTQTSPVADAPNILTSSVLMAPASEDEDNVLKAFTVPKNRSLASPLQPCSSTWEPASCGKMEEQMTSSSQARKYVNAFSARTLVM

In general, AC50 refers to the midpoint of the concentration-response curve, whichever way the signal moves. `C#CCOS(=O)OC1CCCCC1Oc1ccc(C(C)(C)C)cc1` (configuration not stated): the result in [1], in [2], in [3], in assay [4], in [5] and in assay [6] was inactive. In addition, the compound was called inactive in assay [7], in assay [8], in assay [9], in assay [10], in [11] and in assay [14]. In addition, in assay [15], the outcome was inactive. Also, the values for the AC50 in assay [12], in assay [13] and in assay [16] were 1.19 µM (active), 0.811 µM (active) and 7.03 µM (active), respectively.

For the compound `CCCCNC(=O)n1c(NC(=O)OC)nc2ccccc21`, the compound was classed as inactive in assay [17], in assay [3], in assay [4], in [5], in assay [6] and in assay [7]. For the same compound, the result in assay [8], in assay [9], in assay [10], in [11], in assay [12] and in assay [13] was inactive. For the same compound, the outcome in assay [14] and in assay [15] was inactive. The AC50 in [16] is 6.89 µM (active).

Regarding `Cc1ccc(-c2c(Cl)nc(C#N)n2S(=O)(=O)N(C)C)cc1`, the result in assay [17], in [3], in assay [4], in assay [6], in assay [7] and in [8] was inactive. Further, the result in [9], in assay [10], in assay [11] and in assay [14] was inactive. Moreover, the AC50 is 6.65 µM (active) in assay [12], 11.9 µM (active) in assay [13], 27.3 µM (active) in assay [15] and 23.9 µM (active) in assay [16].

Consider `COc1nc(C)nc(NC(=O)NS(=O)(=O)c2ccccc2Cl)n1`, for which the compound was called inactive in assay [1], in assay [4], in assay [5], in assay [6], in assay [18] and in [7]. Also, the outcome in [8], in [9], in assay [10], in [12], in assay [13] and in assay [14] was inactive. For the same compound, the outcome in [15] and in assay [16] was inactive.

With `COP(N)(=O)SC` (configuration not stated), the call in assay [3], in assay [5], in assay [6], in assay [18], in assay [19] and in assay [7] was inactive. Moreover, the compound was called inactive in [8], in [9], in [10], in assay [11], in assay [12] and in assay [13]. In addition, the outcome in assay [14], in assay [15] and in [16] was inactive.

For the compound `COP(=S)(OC)Oc1nc(Cl)c(Cl)cc1Cl`, the outcome in [1], in assay [4], in assay [6], in assay [19], in assay [7] and in assay [8] was inactive. The compound was classed as inactive in assay [9], in assay [10], in [13], in assay [14], in assay [15] and in assay [16]. The AC50 in assay [12] is 26.2 µM (active).

Turning to `CCOC(=O)C(Cl)Cc1cc(-n2nc(C)n(C(F)F)c2=O)c(F)cc1Cl` (configuration not stated), the result in assay [17], in [3], in assay [4], in [6], in assay [18] and in [7] was inactive. Moreover, the result in assay [8], in [9], in assay [10], in assay [11], in [12] and in assay [13] was inactive. Further, the call in assay [14], in assay [15] and in assay [16] was inactive.
